Bioassay records as filed in PubChem BioAssay.
S16 F2sN tox: Cell viability qHTS assay in S16 Pmp22-F2sN cells. Potency, µM (series often up to 57.5 µM), without a hit: at the highest dose activity change, negative = cytotoxicity, usual class: cytotoxic. S16 Pmp22-F2sN Schwann cells viability, CellTiter-Glo, 24 h. hit rate 0.48% among 43,000; also: potency is read from the fitted curve at half-maximal effect; % is scaled to controls: 0 for no effect and ±100 for the full control effect; nearly all actives have a fitted effect of over 65% in size
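Luminescence from CellTiter-Glo, read by CCD camera after a 15 min room-temperature incubation, served as the viability signal. Reporter Schwann cells (S16 Pmp22-F2sN) had been treated with pin-transferred compounds for 24 h at 37C.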
PMP22 txn prim: Cell-based coincidence reporter assay to measure PMP22 gene transcription in S16 Pmp22-F2sN cells - Primary screen; S16 Pmp22-F2sN Schwann cells (luciferase reporters placed in the Pmp22 gene), FLuc/NLuc coincidence luminescence, 24 h; Potency, µM (doses to about 57.5 µM), without a hit: top-dose activity change, negative = inhibition, usual class: inhibitors; hit rate 2% among 43,000; active = clear falling dose curves in both reporters; inconclusive = both reporters move, but less clearly or upward; inactive = either reporter flat; the % is the NLuc reporter signal; also: potency is read from the fitted curve at half-maximal effect; % is scaled to controls: 0 for no effect and ±100 for the full control effect
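Rat S16 Pmp22-F2sN cells, 500-1,000/well in phenol red-free DMEM + 10% FBS, compound-treated 24 h (37C, 5% CO2). Luminescence: FLuc read, Stop&Glo added, NLuc read.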
OvCa metastasis: Primary qHTS assay for Inhibitors of ovarian cancer metastasis using an organotypic tumor microenvironment (TME) model; hit rate 0.1% among 46,000; Potency, µM (highest dose often 45.8 µM), for the others: top-dose activity change, negative = inhibition, most hits filed as inhibitors; SKOV3ip1-GFP adhesion/invasion on 3D omental model, fluorescence;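 also: potency is read from the fitted curve at half-maximal effect; plate controls were DMSO wells for no effect and tomatine positive control wells for full effect; nearly all actives have a fitted effect of over 65% in size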
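A 3D layer of primary human omental fibroblasts, mesothelial cells, fibronectin and collagen I, grown 48 hr, received SKOV3ip1-GFP cells in serum-free medium plus compounds at 0.36-46 umol/L. After 2 hr RT and 16 hr 37 C, fixed adherent GFP cells were counted; normalized to DMSO and tomatine.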
HTT-AS act: Primary qHTS for Identification of Small Molecule Activators of Huntingtin-Antisense Promoter Activity; HEK293 HTT-AS promoter firefly luciferase reporter, 24 h; response scale: percent change from vehicle, -100% = no light; Potency, µM (top dose mostly 57.5 µM), without a hit: at the highest dose activity change, positive = activation, hits mostly activators; hit rate 0.24% among 48,000; also: potency is read from the fitted curve at half-maximal effect; nearly all actives have a fitted effect of over 55% in size
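Luminescence was read after Dual-Glo reagent and a 10 min room-temperature incubation. Values were normalized to vehicle (0% activity) and zero RLU (-100% activity). Reporter HEK293 cells had been exposed to compounds (up to 57.5 uM final) for 24 h.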
mTORC1 inh: Acumen qHTS Assay for Inhibitors of the mTORC1 Signaling Pathway in MEF (Tsc2-/-, p53-/-) Cells: Sytravon; Tsc2-/- p53-/- MEF, phospho-rpS6 immunofluorescence/PI, 24 h; Potency, µM (top dose mostly 38.3 µM), for inactives: top-dose activity change, negative = inhibition, hits mostly inhibitors; hit rate 0.78% among 44,000; AID 493208, 2011;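 also: potency is read from the fitted curve at half-maximal effect; plate controls were DMSO for no effect and rapamycin for full effect; nearly all actives have a fitted effect of over 50% in size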
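Readout is phospho-S6 Alexa 488 signal normalized to PI per well, reported as % active cells with thresholds set from rapamycin (7.5 nM) and DMSO controls. Cells: Tsc2-/-, p53-/- MEFs, 24 hrs compound at 37 C; PI cell number serves as viability.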
HTT prom inh: Primary qHTS for Identification of Small Molecule Inhibitors of Huntingtin Promoter Activity | AID 1508623, 2021 | HEK293 HTT promoter firefly luciferase reporter, 24 h | Potency, µM (top dose mostly 57.5 µM), inactives show top-dose activity change, negative = inhibition, hits mostly inhibitors | hit rate 0.93% among 48,000; also: potency is read from the fitted curve at half-maximal effect; nearly all actives have a fitted effect of over 50% in size
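Luminescence was read after Dual-Glo reagent and a 10 min room-temperature incubation. Values were normalized to vehicle (0% activity) and zero RLU (-100% activity). Reporter HEK293 cells had been exposed to compounds (up to 57.5 uM final) for 24 h.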
NLuc saturating: Biochemical NLuc saturation counterscreen for small molecule modulators of PMP22 gene expression - Nano-Glo assay. Potency, µM (titrated, usually from 57.5 µM), for inactives: at the top dose activity change, negative = inhibition, usual class: inhibitors. Secreted NLuc enzyme (filtered S16 cell medium), Nano-Glo luminescence. shares compounds with PMP22 txn prim. hit rate 4% among 690; also: potency is read from the fitted curve at half-maximal effect; % is scaled to controls: 0 for no effect and ±100 for the full control effect
NLuc Km ctr: Biochemical coelenterazine-based NLuc counterscreen for small molecule modulators of PMP22 gene expression - Km assay; shares compounds with PMP22 txn prim; secreted NLuc enzyme, coelenterazine luminescence, Km conditions; Potency, µM (series often up to 57.5 µM), for the others: top-dose activity change, negative = inhibition, usual class: inhibitors; hit rate 5% among 690; also: potency is read from the fitted curve at half-maximal effect; % is scaled to controls: 0 for no effect and ±100 for the full control effect
FLuc ctr PMP22: Biochemical FLuc counterscreen for small molecule modulators of PMP22 gene expression | 690 tested, under 10 active | shares compounds with PMP22 txn prim | purified P. pyralis FLuc, luminescence, 10 min | Potency, µM (top dose mostly 57.5 µM), without a hit: top-dose activity, negative = inhibition, actives largely listed as inhibitors; also: % of control where 0% means no effect
Target sequence (P08659 whole entry, looked up): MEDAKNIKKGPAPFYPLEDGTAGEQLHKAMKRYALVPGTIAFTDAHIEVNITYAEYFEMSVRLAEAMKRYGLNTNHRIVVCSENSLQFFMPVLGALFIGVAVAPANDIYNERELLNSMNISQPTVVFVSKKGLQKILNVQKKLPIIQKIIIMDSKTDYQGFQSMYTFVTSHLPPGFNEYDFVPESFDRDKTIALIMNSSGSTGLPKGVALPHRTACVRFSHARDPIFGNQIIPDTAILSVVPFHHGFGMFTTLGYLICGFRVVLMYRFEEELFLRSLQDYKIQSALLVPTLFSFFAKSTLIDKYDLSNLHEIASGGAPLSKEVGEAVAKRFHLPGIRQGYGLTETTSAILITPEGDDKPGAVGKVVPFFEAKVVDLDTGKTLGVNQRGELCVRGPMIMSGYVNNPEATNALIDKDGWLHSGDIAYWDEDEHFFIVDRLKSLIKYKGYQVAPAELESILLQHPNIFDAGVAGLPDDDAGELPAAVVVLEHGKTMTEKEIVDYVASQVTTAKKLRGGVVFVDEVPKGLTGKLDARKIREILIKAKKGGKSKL
S16 viab conf: Cell viability qHTS assay in S16 Pmp22-F2sN cells - Confirmatory screen; shares compounds with PMP22 txn prim; S16 Schwann cells viability, CellTiter-Glo ATP luminescence, 24 h; Potency, µM (series often up to 57.5 µM), inactives show at the highest dose activity change, negative = viability loss, usual class: cytotoxic; hit rate 7% among 690; AID 1508641, 2021; also: potency is read from the fitted curve at half-maximal effect; % is scaled to controls: 0 for no effect and ±100 for the full control effect
PMP22 txn conf: Cell-based coincidence reporter assay to measure PMP22 gene transcription in S16 Pmp22-F2sN cells - Confirmatory screen | shares compounds with PMP22 txn prim | S16 Schwann cells Pmp22-F2sN, dual luciferase, 24 h | Potency, µM (series often up to 57.5 µM), inactives show at the top dose activity change, negative = inhibition, hits mostly inhibitors | hit rate 22% among 690 | AID 1508646, 2021; active = clear falling dose curves in both reporters; inconclusive = both reporters move, but less clearly or upward; inactive = either reporter flat; the % is the FLuc reporter signal; also: potency is read from the fitted curve at half-maximal effect
* marks the source's active call; other numbers are inactive results. Most compounds without a hit are left out; they make up all but 3.6% or so of the library. Unless noted, calls follow the shape of the dose curve; as a rule, active = well fitted curve in the direction sought with a large enough effect; inconclusive = small, poorly fitted or top-dose-only effect, or another doubt; inactive = no such curve, though single readings can be large; an effect the other way counts as inactive or inconclusive.

Results for Cc1ccc(CCNC(=O)c2c[nH]c3ccc(S(=O)(=O)Nc4ccc(C)cc4C)cc3c2=O)cc1 ?
S16 F2sN tox: -0.6%; PMP22 txn prim: inconclusive; OvCa metastasis: inconclusive; HTT-AS act: -29.6%; mTORC1 inh: -14.7%; HTT prom inh: inconclusive

What do the screens show for `CN(CC(=O)N(Cc1ccc(C2CCCCC2)cc1)c1ccc(C(=O)O)c(O)c1)S(=O)(=O)c1c(F)c(F)c(F)c(F)c1F`?
OvCa metastasis: 23.3%; HTT-AS act: 19.9%; HTT prom inh: 32.2%

Results for Clc1cccc(N2CCN(c3ncnc4c3nc3n4CCCCC3)CC2)c1 ?
S16 F2sN tox: -10.2%; PMP22 txn prim: 20µM*; OvCa metastasis: inactive; HTT-AS act: -61.3%; mTORC1 inh: -21.1%; HTT prom inh: 10µM*; NLuc saturating: inconclusive; NLuc Km ctr: 13.7µM*; FLuc ctr PMP22: -2.9%; S16 viab conf: inconclusive; PMP22 txn conf: inconclusive

Results for Cc1cc(=O)[nH]c2nnc(SCC(=O)Nc3cc(C(F)(F)F)ccc3Cl)n12 ?
S16 F2sN tox: -11.7%; PMP22 txn prim: inconclusive; OvCa metastasis: inactive; HTT-AS act: -19.5%; mTORC1 inh: 0.0%; HTT prom inh: -15.2%

How did CCCNC(=O)c1ccc2c(c1)N=C(C)c1c(C)ccc(C)c1S2 do in these assays?
S16 F2sN tox: 3.3%; PMP22 txn prim: 0.392µM*; OvCa metastasis: -5.8%; HTT-AS act: -53.6%; mTORC1 inh: inconclusive; HTT prom inh: inconclusive; NLuc saturating: -5.9%; NLuc Km ctr: inconclusive; FLuc ctr PMP22: 0.0%; S16 viab conf: 16.2%; PMP22 txn conf: inconclusive

What do the screens show for `CN(C1CCc2c(c3ccccc3n2CC(=O)O)C1)S(=O)(=O)c1ccc(F)cc1` (configuration not stated)?
OvCa metastasis: -33.7%; HTT-AS act: -2.9%; HTT prom inh: 4.5%

How did COC(=O)c1ccc(NC(C)=O)cc1OC do in these assays?
HTT-AS act: -5.2%; HTT prom inh: -2.2%

What do the screens show for `O=C(CSC1=Nc2ccccc2N=C(c2ccc(F)cc2)C1)Nc1ccccc1`?
S16 F2sN tox: 25.6%; PMP22 txn prim: -30.8%; OvCa metastasis: inactive; HTT-AS act: -28.0%; mTORC1 inh: -7.6%; HTT prom inh: -14.3%

What do the screens show for `CCOC(=O)c1c(S(=O)(=O)N2CCCC(C(=O)N3CCN(c4cccc(C)c4C)CC3)C2)c(C)n(C)c1C` (configuration not stated)?
S16 F2sN tox: -20.6%; PMP22 txn prim: 17µM*; OvCa metastasis: inactive; HTT-AS act: -21.8%; mTORC1 inh: -1.9%; HTT prom inh: inconclusive; NLuc saturating: inconclusive; NLuc Km ctr: inconclusive; FLuc ctr PMP22: 3.7%; S16 viab conf: -7.6%; PMP22 txn conf: -23.2%

How did Cc1cccc(C)c1Nc1c(-c2ccsc2)nc2ccccn12 do in these assays?
S16 F2sN tox: inconclusive; PMP22 txn prim: 9.46µM*; OvCa metastasis: -6.6%; HTT-AS act: -33.7%; mTORC1 inh: -12.1%; HTT prom inh: inconclusive; NLuc saturating: inconclusive; NLuc Km ctr: 21.7µM*; FLuc ctr PMP22: 1.9%; S16 viab conf: 0.8%; PMP22 txn conf: inconclusive

Results for CCOc1ccc(CN2CCc3nc(N4CCN(c5ccccc5OC)CC4)ncc3C2)cc1OC ?
S16 F2sN tox: -8.4%; PMP22 txn prim: 17µM*; OvCa metastasis: -2.3%; HTT-AS act: -56.6%; mTORC1 inh: 0.0%; HTT prom inh: inconclusive; NLuc saturating: -2.4%; NLuc Km ctr: -0.4%; FLuc ctr PMP22: -1.2%; S16 viab conf: -11.2%; PMP22 txn conf: -41.3%

How did Cn1c(=O)n(-c2ccc3c(c2)OCO3)c2nc(-c3ccc(Cl)cc3)nc(C(N)=O)c21 do in these assays?
S16 F2sN tox: 22.6%; PMP22 txn prim: inconclusive; OvCa metastasis: inactive; HTT-AS act: -12.3%; mTORC1 inh: -2.4%; HTT prom inh: -3.6%; NLuc saturating: -4.4%; NLuc Km ctr: -0.9%; FLuc ctr PMP22: 4.1%; S16 viab conf: -8.5%; PMP22 txn conf: -27.4%

Results for COc1ccccc1-c1nc2c(c(SCC(=O)Nc3ccc(C)c(C)c3)n1)Cc1c(CO)cnc(C)c1O2 ?
S16 F2sN tox: -25.1%; PMP22 txn prim: 17µM*; OvCa metastasis: 23.0%; HTT-AS act: -27.2%; mTORC1 inh: -5.6%; HTT prom inh: inconclusive; NLuc saturating: inconclusive; NLuc Km ctr: inconclusive; FLuc ctr PMP22: -9.9%; S16 viab conf: -19.5%; PMP22 txn conf: inconclusive
